Assay outcomes deposited in PubChem BioAssay by Sanford-Burnham Center for Chemical Genomics.
TROY NFkB inh: inhibitors of TROY-dependent NF-kB signaling; Q293 LMP1-TROYcd NF-kB luciferase reporter, 4 h; inhibition, % at 10 µM; hit rate 0.98% among 360,000; AID 1347056;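 active = compounds whose plate-normalised and pattern-corrected inhibition of the luciferase reporter signal at the single screening dose is 50% or more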
HIF-2a inh: HIF-2a inhibition; 786-0 RCC cells HIF-2a reporter, luciferase luminescence, overnight; inhibition, % at 18.8 µM; hit rate 0.72% among 360,000; AID 624352;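 active = inhibition of the luminescence signal of 40% or more relative to plate controls, in a single-dose primary screen at 18.75 µM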
TWEAK-Fn14 inh: TWEAK-Fn14 signaling inhibition | TWEAK-stimulated Fn14 reporter cells, luciferase luminescence, 8 h | inhibition, % at 10 µM | hit rate 2% among 360,000; in the data active = inhibition above about 50%
Peg3 promoter: inhibitors of Peg3 promoter | hit rate 1.7% among 360,000 | inhibition, % at 20 µM | HeLa PEG-Prom luciferase reporter, luminescence, overnight;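 active = inhibition of at least 50% at 20 µM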
CF NFkB inh: blocks PAF-induced NF-kB reporter in cystic fibrosis cells; inhibition, % at 5 µM; KKLEB NF-kB-GFP reporter, GFP fluorescence overnight; AID 588850; hit rate 0.86% among 360,000;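 active = at least 50% inhibition at 5 µM, scaled per plate between neutral and stimulator controls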;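 note: PAF is a Pseudomonas aeruginosa culture filtrate used as stimulus; plate controls were PAF-stimulated DMSO wells for no effect and unstimulated DMSO wells for full effect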
KKLEB cytotox: CF airway cell cytotoxicity counter-screen | KKLEB CF airway cells viability, ATPlite luminescence, overnight; hits give low values; cells stimulated with P. aeruginosa culture filtrate | activity change (cytotoxicity), % at 5 µM | hit rate 0.36% among 360,000 | AID 602141;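 active = corrected activity change at or below -50% at 5 µM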
CF NFkB inh conf: CF NF-kB inhibition confirmation, single concentration; AID 602472; shares compounds with CF NFkB inh; KKLEB CF airway cells, PAF-induced NF-kB-GFP fluorescence, overnight; inhibition, % at 5 µM; hit rate 64% among 1,300; in the data active = inhibition above about 40%;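 note: stimulus PAF is a Pseudomonas aeruginosa filtrate and not platelet activating factor; plate controls were DMSO wells with stimulus for no effect and unstimulated DMSO wells for full effect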
Numbers without * were called inactive; . = not tested or not shown. A selection: hits, their analogues and other compounds. The true share with any hit is near 4%.

SMILES	TROY NFkB inh	HIF-2a inh	TWEAK-Fn14 inh	Peg3 promoter	CF NFkB inh	KKLEB cytotox	CF NFkB inh conf
COc1ccc(C)cc1Nc1nc(N)c2ccccc2n1	-42.0	-145.9	-15.9	-95.8	-10.3	2.2	.
COc1ccc2c(C)nc(Nc3nc(-c4ccccc4)cc(=O)[nH]3)nc2c1	57.8*	-51.6	63.1*	108.2*	63.9*	2.8	-59.4
CCCCOc1ccccc1Cn1c(=O)oc2ccccc21	9.4	5.1	-5.7	3.9	10.5	-6.8	.
CS(=O)(=O)n1nc(OC(=O)c2cccc3ccccc23)cc1N	39.6	10.4	56.2*	-32.3	65.7*	-33.7	17.2
CC(C)c1ccc(OCC(=O)N(c2ccccn2)C2CCCCC2)cc1	-5.2	-7.1	3.0	-5.6	8.6	4.6	.
C=CCOc1ccc(C(=O)/C=C2/C(=O)Nc3ccccc32)cc1	-23.2	5.4	-2.3	24.7	10.6	-15.8	.
Cc1ccc(NC(=O)c2ccccc2NS(=O)(=O)c2ccc(Cl)s2)cc1S(=O)(=O)N1CCOCC1	51.9*	-7.8	77.5*	-17.2	56.8*	-49.3	79.7*
COc1cc(C(=O)NCCOc2cc(C)cc(C)c2)cc(OC)c1OC	-13.8	5.9	30.7	22.4	11.9	-13.2	.
O=C1CCC(N2C(=O)c3ccccc3C2=O)C(=O)N1 (configuration not stated)	-6.9	-6.4	-4.7	3.8	75.7*	18.2	12.0
CC(C)c1ccc(N(CC(=O)NCc2ccc(F)cc2)C(=O)c2csnn2)cc1	3.5	-37.6	8.5	2.1	-1.0	-1.9	.
COc1ccc(OC)c(N/C(C)=C/C(=O)c2ccccc2)c1	20.7	-220.0	-4.0	-330.2	-10.6	-2.6	.
Fc1ccc(/C=N/NC(=S)NCCc2ccccc2)cc1F	-35.8	-83.4	-10.2	-24.7	4.4	-10.5	.
Oc1cc2c(cc1C(c1ccc(Cl)c(Cl)c1)N1CCCC1)OCO2 (configuration not stated)	16.0	29.4	16.2	31.1	63.9*	-48.1	44.1*
O=C(Nc1cccc(Cl)c1)Nc1ccc(Br)cc1F	11.4	-247.8	33.4	-154.8	59.2*	-43.2	20.0
CC(=O)Oc1c(Br)cc(N(C(C)=O)S(=O)(=O)c2ccccc2)c2ccccc12	4.5	-3.3	38.4	-7.9	87.7*	-40.9	74.3*
Cc1ccccc1Nc1ccc2nonc2c1[N+](=O)[O-]	2.6	16.9	13.1	18.7	-9.2	7.0	.
CC(C)Cc1nc2oc3c(NCC4CCCO4)ncnc3c2c2c1CCC2 (configuration not stated)	-1.8	15.8	54.1*	60.6*	76.4*	-0.3	90.5*
CC(C)(C)S(=O)N1Cc2cc(C(=O)NCC(F)(F)F)nc(-c3cccc(-c4cccc(F)c4)c3)c2[C@@H]1CCO (some centres not stated)	7.0	14.5	53.0*	69.3*	78.0*	-10.4	64.8*
O=C(CCS(=O)(=O)c1ccccc1)N(CCCN1CCOCC1)c1nc2ccccc2s1	-13.2	-141.4	27.9	107.9*	72.8*	-21.5	54.9*
O=C(/C=C/c1ccccc1Cl)c1cccnc1	23.0	17.1	6.4	15.8	-1.5	6.8	.
Cc1cc(/C=C(\C#N)C(=O)Nc2ccc(Cl)cc2)c(C)n1-c1ccc(N2CCOCC2)c([N+](=O)[O-])c1	3.3	14.9	42.5	6.0	10.1	0.3	.
COc1cccc(OC)c1C(=O)Nc1cccc(-c2ccc(N3CCOCC3)nn2)c1	-46.0	-136.1	-15.0	-193.0	3.7	-5.2	.
COc1ccc(CCNCCN2CCOCC2)cc1	-2.9	11.9	-0.7	13.5	3.8	-5.5	.
O=C(COc1ccccc1)Nc1cccc(-c2nn[nH]n2)c1	-25.7	7.4	-7.5	24.8	-17.1	11.6	.
CC1CC2C3CCC4=CC(=O)C=CC4(C)[C@@]3(Cl)C(O)CC2(C)C1(O)C(=O)CO (some centres not stated)	19.5	13.2	-4.3	-4.8	66.5*	12.7	15.8
SMILES	TROY NFkB inh	HIF-2a inh	TWEAK-Fn14 inh	Peg3 promoter	CF NFkB inh	KKLEB cytotox	CF NFkB inh conf
COc1ccc(S(=O)(=O)c2c(O)c3ccc(C(=O)Nc4ccccc4Cl)cc3[nH]c2=O)cc1	-13.7	5.0	8.2	5.8	75.7*	-19.0	69.3*
CCOc1ccc(C(=O)CSCC(=O)O)cc1	-2.9	15.7	3.0	11.9	16.5	1.1	.
CCOc1ccc(N=Cc2ccccc2O)cc1	-11.5	2.3	23.3	3.5	-10.1	5.0	.
O=C(COC(=O)c1cc(Br)ccc1O)NCC1CCCO1 (configuration not stated)	1.0	21.2	17.3	1.1	9.8	-3.1	.
CCn1c(SCC(=O)N/N=C/c2ccc(C)o2)nnc1-c1ccc(C(C)(C)C)cc1	3.2	-13.2	27.4	2.8	-2.9	-2.1	.
COC(=O)c1ccccc1-n1c(CCC(=O)O)ccc1-c1ccc(F)cc1	-17.0	-10.4	5.1	18.1	-2.4	8.0	.
CC(=O)OCC(=O)C1(O)CCC2C3CC(C)C4=CC(=O)C=CC4(C)C3C(O)CC21C (configuration not stated)	18.1	17.9	3.7	-17.6	65.4*	44.6	4.3
O=C(Nc1ccc2c(c1)OCO2)c1cc(-c2ccc(O)cc2)on1	-12.1	-204.9	-82.0	-165.4	52.3*	-41.3	2.9
COC(=O)c1cc(NC(=O)Nc2cccc(Cl)c2)ccc1Cl	36.6	-294.2	77.9*	-70.8	50.1*	-29.8	34.6
Cc1cccc(Nc2ncnc3ccc(Br)cc23)c1	26.2	28.4	62.1*	2.5	58.5*	-10.1	71.8*
OCCCNc1ncnc2scc(-c3ccc(Cl)cc3)c12	31.7	24.4	73.2*	22.6	62.8*	-11.0	80.8*
O=C(Nc1ccc(OCC(=O)N2CCOCC2)cc1)c1cncc(Br)c1	13.8	3.0	38.6	-3.6	57.2*	-16.0	48.1*
COc1cccc(/C=N/NC(=O)CNC(=O)COc2ccccc2)c1O	-49.7	7.8	-0.9	43.0	-13.7	9.5	.
Cc1ccccc1-n1c(SCC(=O)N2CCCC2)nnc1-c1ccccn1	10.9	18.4	3.2	-4.8	0.1	4.3	.
CCc1nc(Cl)c(C#N)c2c1CCCC2	32.2	28.3	45.9	-18.6	54.6*	-0.1	75.2*
COc1ccc2ncn(-c3ccccc3)c2c1	11.6	12.2	30.0	-3.3	58.5*	-6.1	57.0*
